From PubChem
The list is not random: actives were taken first. Their share in the collection is about 6.5%.
FMDV antiviral – antivirals against foot and mouth disease virus | FMDV antiviral cell-based qHTS | Potency, µM (doses to about 57.9 µM), inactives show at the highest dose activity change, negative = inhibition, usual class: inhibitors | hit rate 1.2% among 410,000 | AID 1159524; calls by dose curve; tested in HEK293T cells; further: read-out not given here; potency means the concentration at half of the fitted maximal effect; nearly all actives have a fitted effect of over 45% in size
Marburg entry inh – blocks Marburg virus binding to or entry into cells; Potency, µM (titrated, usually from 37.8 µM), without a hit: at the top dose activity change, negative = inhibition, most hits filed as inhibitors; hit rate 1.8% among 300,000; Marburg virus pseudotyped entry inhibition, cell reporter; AID 540276; calls by dose curve; tested in HEK293 cells; further: potency means the concentration at half of the fitted maximal effect
Vaccinia Venus – inhibitors of vaccinia virus (Venus reporter); Vaccinia virus Venus reporter expression, fluorescence; Potency, µM (series often up to 36.5 µM), without a hit: at the highest dose activity change, negative = inhibition, actives largely listed as inhibitors; hit rate 0.46% among 330,000; calls by dose curve; tested in A549 cells; further: potency means the concentration at half of the fitted maximal effect; nearly all actives have a fitted effect of over 30% in size
Vaccinia mCherry – inhibitors of vaccinia virus infection (mCherry reporter signal); Potency, µM (titrated, usually from 36.5 µM), without a hit: top-dose activity change, negative = inhibition, most hits filed as inhibitors; hit rate 0.63% among 310,000; Vaccinia virus mCherry reporter infection, fluorescence; calls by dose curve; tested in A549 cells; further: potency means the concentration at half of the fitted maximal effect; nearly all actives have a fitted effect of over 35% in size
HCMV inh – inhibitors of human cytomegalovirus; HFF cells, HCMV-luciferase reporter, 72 h; active compounds read low; AID 1259415; hit rate 4.5% among 410,000; activity change, negative = inhibition, % at 57.5 µM; in the data active means activity change below about -60%; inconclusive means no clear call, values can overlap the other calls; inactive means above about -39%
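HFF cells seeded 16 h at 37C, treated with compounds, infected with luciferase-reporter HCMV at MOI 1 PFU/cell; luciferase read at 72 h post infection, normalized to buffer-only and Salinomycin controls.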
LASV entry inh – inhibitors of Lassa virus binding or cell entry; hit rate 1.2% among 300,000; Potency, µM (highest dose often 37.9 µM), for the others: top-dose activity change, negative = inhibition, most hits filed as inhibitors; Lassa virus pseudotype entry inhibition, cell reporter; calls by dose curve; tested in HEK293 cells; further: potency means the concentration at half of the fitted maximal effect; nearly all actives have a fitted effect of over 50% in size
Numbers without * were called inactive; i = inactive; ? = inconclusive; nt = not tested or not shown; ! = not active in a repeat; [ ] = remark or other dose. On the % scale 0 is the no-effect control and ±100 the full control effect.

SMILES	FMDV antiviral	Marburg entry inh	Vaccinia Venus	Vaccinia mCherry	HCMV inh	LASV entry inh
CCCCC(O)(c1ccccc1)C(CN1CCOCC1)c1ccccc1 (stereo not given)	?	nt	nt	nt	-20	nt
CCC1(C2CCN(C(=O)c3cc(C)cc(C)c3)CC2)NC(=O)N(CCc2scnc2C)C1=O (stereo not given)	-9%	nt	-7%	-22%	nt	nt
O=C1CCCC2=C1[C@H]1O[C@](CCCCN3C(=O)c4ccccc4C3=O)(Cc3c1ccc1ccccc31)O2	nt	-23%[14.2 µM]	nt	nt	nt	nt
CC1=C(C(=O)NCc2cccc(Br)c2)C2(CCCCC2)OC1=O	-29%	nt	-5%	-10%	-12	12%[46.1 µM]
CCn1cc(C(=O)NCc2ccc(Cl)cc2)c(=O)c2cc(S(=O)(=O)N(C)C3CCCCC3)ccc21	10%	2.8µM*	?	-4%	-3	?
CN(C)c1cc[n+](CC(=O)Nc2cccc([N+](=O)[O-])c2)cc1	12%	nt	nt	nt	?	nt
C=CC(=O)Nc1cccc(Nc2nc(N[C@H]3CC[C@H](N(C)C)CC3)nc3c2ncn3C(C)C)c1	?	nt	1µM*	?	nt	nt
CCOc1ccc(-c2nnn(CC(=O)N3CCCC(C)C3)n2)cc1 (stereo not given)	-8%	nt	nt	nt	-70*	nt
Cc1ccc(NC(=O)Cn2c(=O)n(CCc3ccccc3)c(=O)c3c4c(sc32)CCCC4)c(C)c1	-6%	?	9%	9%	-4	29%[46.1 µM]
CC1CCc2nc(NC(=O)Cc3cccs3)sc2C1 (stereo not given)	21%	0%	-26%	nt	27	-20%
Cc1nc2ccc(NC(=O)c3ccccc3)cc2c(=O)n1Cc1ccc(F)cc1	28µM*	nt	?	-17%	-73*	nt
COC(=O)N/N=C/c1sc(N2CCCCC2)nc1-c1cccs1	0%	1%	-16%	-3%	-68*	-13%
CC1COCC(C)N1C1=C(Cl)C(=O)c2ccccc2C1=O (stereo not given)	40µM*	?	-2%	-7%	91	?
NC(=S)NN=C1c2cc(Cl)ccc2-c2c1cc(Cl)cc2[N+](=O)[O-]	20µM*	-24%	-17%	-16%	nt	0%
Cc1ccccc1OCCCn1c(-c2ccc(Cl)cc2)nc2ccccc2c1=O	-5%	14%[46.1 µM]	-3%	-10%	7	1%[46.1 µM]
NC(CCc1ccccc1)c1csc(Nc2ccc(C(=O)c3ccccc3)cc2)n1 (stereo not given)	-28%	nt	?	-26%	4	nt
Cc1ccccc1C(OCCN(C)C)c1ccccc1 (stereo not given)	-10%	13µM*!	-24%	-2%	-27	?
CCOc1ccc(C(=O)/C=C/c2ccc(SC)cc2)cc1	-11%	-11%	nt	nt	5	-3%
CCOc1ccc(NS(=O)(=O)c2cc(NC(=O)c3cccc(C)c3)ccc2Cl)cc1	41%	?	13µM*	?	?	16µM*
CC(C(=O)Nc1ccccc1-c1ccccc1)N1CCN(C(=O)c2ccccc2)CC1 (stereo not given)	-15%	?	-29%	i	?	?
CCN(CC(=O)Nc1c(C(=O)OC)[nH]c2ccc(Cl)cc12)c1ccc2c(c1)OCO2	-10%	?	?	nt	-20	13µM*
O=C(CCN1C(=O)/C(=C/c2ccccc2)SC1=S)N1CCCCCC1	-26%	-11%[46.1 µM]	5%	i	-97*	?
CCN(CC)S(=O)(=O)c1ccc(NC(=O)c2ccc(Sc3nncn3C)c([N+](=O)[O-])c2)cc1	-28%	-4%	?	?	-81*	?
Cc1ccccc1Cn1ccc(NC(=O)CCSc2nc(-c3ccco3)cc(C(F)(F)F)n2)n1	0%	1.1µM*!	8%	nt	7	-27%
O=C(Nc1ccccc1)C1CCN(S(=O)(=O)c2ccc3[nH]c4c(c3c2)CCCCC4)CC1	-17%	nt	-22%	-24%	0	?
SMILES	FMDV antiviral	Marburg entry inh	Vaccinia Venus	Vaccinia mCherry	HCMV inh	LASV entry inh
CCN(CC)C(=O)CSc1nc(-c2ccc(C)cc2)nc2c1Cc1c(CO)cnc(C)c1O2	?	nt	-21%	-16%	-16	0%[46.1 µM]
CCc1ccc(NC(=O)c2cc(S(=O)(=O)N3CCCC3)c[nH]2)cc1	3%	nt	?	-27%	nt	nt
Cc1cccc(C)c1-n1nnnc1C(c1ccnc2ccccc12)N(Cc1ccccc1)Cc1ccccc1 (stereo not given)	-10%	nt	-11%	-22%	-72*	nt
Cc1ccc(S(=O)(=O)N2CCN(C(=O)Cc3ccccc3)CC2)cc1C	-20%	nt	nt	nt	0	nt
Cc1cccc(NC(=O)COC(=O)c2ccc(S(=O)(=O)N3CCCCCC3)cc2)c1	-7%	2%	-25%	-3%	-99*	-26%
CCOc1ccccc1CNC(=O)CC(C)n1ccc(C)n1 (stereo not given)	-8%	nt	-7%	-4%	-1	7%[46.1 µM]
Cc1ccc(-c2nc(NC(=O)CSc3nc(C)nc4sc5c(c34)CCCC5)ns2)cc1	5%	19%[46.1 µM]	-8%	-9%	-12	-18%[46.1 µM]
CCc1cc(C(=O)c2ccc(C)cc2)c(NC(=O)CCl)s1	0%	?	-23%	-8%	-30	?
O=C(COc1ccccc1)NNc1c2ccccc2nc2ccccc12	25µM*	11µM*	?	nt	-92*	?
CN1CCN(C(c2ccccc2)c2ccccc2)CC1	-17%	nt	-17%	?	46	nt
COc1cccc(Cl)c1NC(=O)N1CCN(c2cc(C)nc3ccccc23)CC1	?	?	?	-24%	-80*	?
COc1ccc(CNC(=O)c2cc3c(=O)n(Cc4ccc(OC)cc4)ccc3nc2C)cc1	0%	nt	-25%	-26%	-75*	-13%[46.1 µM]
Cc1ccc2sc(NC(=O)CSc3nc(C)cc(C)c3C#N)nc2c1	55%	?	nt	nt	56	?
Cc1sc2nc(SCC(=O)Nc3ccc(Cl)c(C(=O)O)c3)[nH]c(=O)c2c1C	-16%	13µM*	-11%	-18%	0	?
NC(=O)Nn1c(CCC(=O)O)ccc1-c1ccc(F)cc1	-16%	-26%	nt	nt	-93*	7%
O=C(Nc1cccc2ccccc12)OC[C@@H]1CSCCS(=O)(=O)N1	nt	nt	nt	nt	2	?
COc1ccc(C(=O)Nc2ccc3c(c2)OCCO3)cc1	nt	6.5µM*	-8%	i	61	5.2µM*
C[C@]12CCC3[C@@H](CC[C@@H]4C[C@H](O)CC[C@]34C)[C@@H]1CCC2=O (stereo not given in full)	-1%	nt	-18%	i	-75*	nt
CCCSc1nnc(NC(=O)Nc2ccccc2)s1	6%	-23%	-7%	i	-99*	12%
CC(SCc1ccccc1)C(=O)N/N=C/c1ccc(OCC(=O)NCc2ccco2)cc1 (stereo not given)	13µM*	?	?	-23%	-28	?
O=C(NCCc1c[nH]c2ccccc12)c1ccccc1	40%	7%	-8%	-22%	66	?
COc1cccc(C(=O)Nc2cccc(C(=O)N3CCOCC3)c2)c1	19%	?	nt	nt	-66*	2%
CC(=O)Nc1cccc2c1Cc1cc([N+](=O)[O-])ccc1-2	-5%	16%	-11%	i	-98*	5%[46.1 µM]
O=C(/C=C/c1ccc(OC(F)F)cc1)Nc1cccc(S(=O)(=O)N2CCOCC2)c1	?	?	?	-18%	-75*	?
